Assay results taken from PubChem BioAssay AID1030 (National Center for Advancing Translational Sciences (NCATS), 2008).
Among all 220,000 compounds or so, about 16,000 (7.3%) were called active. Inconclusive results (about 25%) are left out. The sample as a whole holds a higher share of actives than the screen did. Values without a mark were called inactive. The call rests on the fitted dose curve; in most records, active means well fitted inhibition curve with a large enough effect (not every such curve was filed as active); inconclusive means small, poorly fitted or top-dose-only effect, or another doubt; inactive means no such curve, though single readings can be large or run the other way.

Biological target: Aldehyde dehydrogenase 1A1 (Homo sapiens) (UniProt P00352)
Sequence (P00352 whole entry, looked up): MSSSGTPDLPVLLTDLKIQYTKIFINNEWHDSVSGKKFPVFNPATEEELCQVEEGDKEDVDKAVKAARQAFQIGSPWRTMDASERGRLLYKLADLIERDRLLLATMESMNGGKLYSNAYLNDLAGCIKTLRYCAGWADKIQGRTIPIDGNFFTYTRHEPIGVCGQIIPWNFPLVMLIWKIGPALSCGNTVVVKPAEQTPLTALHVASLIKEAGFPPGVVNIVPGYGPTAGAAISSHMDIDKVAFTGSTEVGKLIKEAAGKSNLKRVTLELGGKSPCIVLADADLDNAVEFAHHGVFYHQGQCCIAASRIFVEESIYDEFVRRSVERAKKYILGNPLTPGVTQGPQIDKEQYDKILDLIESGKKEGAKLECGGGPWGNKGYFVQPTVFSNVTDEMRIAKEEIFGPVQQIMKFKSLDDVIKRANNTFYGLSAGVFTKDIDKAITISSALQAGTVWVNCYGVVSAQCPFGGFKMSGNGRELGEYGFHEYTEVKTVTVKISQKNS
Test: qHTS Assay for Inhibitors of Aldehyde Dehydrogenase 1 (ALDH1A1);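 on activity, negative = inhibition: plate controls were no enzyme wells and a reference inhibitor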
Conditions: Purified ALDH1A1, NADH fluorescence, propionaldehyde substrate; series mostly up to 75.3 µM; activity, negative = inhibition: at the top concentration
Potency means the concentration at half of the fitted maximal effect.

Row | SMILES | activity, negative = inhibition [%] | Potency
1 | COc1ccc(-c2nc(CN3CCN(c4ncccn4)CC3)c(C)o2)cc1C | 7.29 | –
2 | CCOc1cccc(C(=O)Nc2cnn(Cc3ccccc3)c2)c1 | – | 3.98 µM (active)
3 | CCc1ccc(C2C(C#N)=C(N)Oc3n[nH]c(CC(=O)OC)c32)cc1 (stereo unspecified) | -2.99 | –
4 | CSc1ccc(CN(C)CC(=O)NCc2ccc(F)cc2)cc1 | -7.51 | –
5 | Cc1cc(O)ccc1-c1cnc2ccccc2n1 | – | 28.2 µM (active)
6 | O=C(CSc1ccc2nnc(-c3ccccc3)n2n1)N1CCCc2ccccc21 | -10.2 | –
7 | Cc1ccc(C2CC2C(=O)NN)cc1 (stereo unspecified) | – | 14.1 µM (active)
8 | COc1ccc(C(=O)Nc2ccc(-n3nncc3C(C)(C)C)cc2)cc1 | -9.59 | –
9 | COc1ccc(OC)c(/C=N/NC(=O)CSc2nnc(C)n2-c2ccccc2)c1 | -10.8 | –
10 | O=c1[nH]c2c(c(=O)n1Cc1ccccc1)CCC2 | -3.17 | –
11 | CCOC(=O)CSc1nnc(CNC(=O)c2cccs2)n1-c1ccccc1 | -0.494 | –
12 | COc1ccc(-c2nn(-c3ccccc3)cc2/C=C\C(=O)N2CCOCC2)cc1[N+](=O)[O-] | 10.2 | –
13 | Cc1nnc(N/N=C/c2ccccn2)[nH]c1=O | 14.6 | –
14 | Cc1c(CCOC(=O)c2cc([N+](=O)[O-])ccc2Cl)sc[n+]1CCCCS(=O)(=O)[O-] | -8.66 | –
15 | Cc1onc(C(=O)NCc2ccc(F)cc2)c1[N+](=O)[O-] | 17 | –
16 | O=C1N=C2SCCN2/C1=C\c1c(Cl)cccc1Cl | -0.867 | –
17 | COc1ccc(OCc2ccc(-c3nc4ccccc4c(=O)n3N)o2)cc1 | -6.34 | –
18 | CCC(C)(C)NC(=O)CN(C(=O)CCC(=O)Nc1cc(C)ccn1)c1ccc2c(c1)OCCO2 | 2.32 | –
19 | COc1ccccc1CSc1ncc(-c2ccc([N+](=O)[O-])cc2)[nH]1 | – | 28.2 µM (active)
20 | Cc1cc2c(c(=O)n1Cc1ccco1)C(c1ccccc1)C(C#N)=C(N)O2 (stereo unspecified) | 5.32 | –
21 | CCOc1ccc(NS(=O)(=O)c2ccc(C)c(C(N)=O)c2)cc1 | 10.6 | –
22 | CN(C)c1ccc(/C=N\S(=O)(=O)c2ccccc2)cc1 | – | 0.708 µM (active)
23 | Cc1cccc(C)c1NC(=O)CCCSc1nnc(-c2ccco2)n1-c1ccccc1 | – | 25.1 µM (active)
24 | CCOC(=O)c1sc2nc(SC)nc(-c3ccccc3)c2c1N | -4.78 | –

Row | SMILES | activity, negative = inhibition [%] | Potency
25 | Cc1ccc(CN2CCN(Cc3cccc(C)n3)CC2CCO)cc1 (stereo unspecified) | -7.49 | –
26 | CC1CN(C(=S)SCC(=O)c2ccccc2)CC(C)O1 (stereo unspecified) | 0.843 | –
27 | Cc1ccc(Nc2cc(=O)n(C3CCCCC3)c(=O)[nH]2)cc1C | – | 1 µM (active)
28 | COC(=O)[C@@H]1CC[C@H](C)[C@@H](c2ccc(C)cc2)N1C(=O)c1ccc(/C=N/O[C@H](C)c2cn([C@@H]3COC[C@H]3O)nn2)cc1 | -3.19 | –
29 | COc1ccc(OC)c(C(=O)c2ccc(C(=O)O)cc2)c1 | 20.8 | –
30 | Cc1ccc(-n2ncc3c(=O)n(-c4ccc(C)c(C)c4)c(-c4ccco4)nc32)cc1 | – | 25.1 µM (active)
31 | CC(=O)Nc1ccc(NC(=O)COc2ccc(S(=O)(=O)NC(C)c3ccccc3)cc2)cc1 (stereo unspecified) | 7.35 | –
32 | COc1cccc(CN2CCNC(=O)C2CC(=O)N(C)CCc2ccccn2)c1 (stereo unspecified) | -0.0979 | –
33 | O=C(O)c1ccc2c(c1)C(=O)N(NC(=O)c1ccc(O)cc1)C2=O | 1.02 | –
34 | Cc1cccc(CCNS(=O)(=O)c2ccc(S(=O)(=O)NC3CCCC3)cc2)c1 | -12.2 | –
35 | COc1cc(CNC2CCCC2)c(Br)cc1OCc1ccccc1 | 4.19 | –
36 | O=c1[nH]c(CN2CCOCC2)nc2scc(-c3ccccc3)c12 | -2.99 | –
37 | COc1ccc(/C=N\NC(=O)c2sc(N)nc2C)cc1OC | 2.89 | –
38 | O=C(Nc1ccncc1)c1cc(-c2ccccn2)nc2ccc(Br)cc12 | 0.055 | –
39 | O=c1[nH]c(=S)[nH]c2[nH]c(=S)[nH]c12 | – | 10 µM (active)
40 | Cc1ccc(-n2c(Cc3cccs3)nnc2SCC(=O)OC(C)C)cc1 | – | 5.62 µM (active)
41 | Cc1ccc(-c2noc(CN3CCN(Cc4ccccc4)CC3)n2)cc1 | – | 28.2 µM (active)
42 | CC1CCN(C(=O)c2ccc(S(=O)(=O)Cc3cc(F)ccc3F)c([N+](=O)[O-])c2)CC1 | – | 7.08 µM (active)
43 | CCOc1ccccc1/C=N/NC(=O)CNC(=O)COc1ccccc1 | -5.79 | –
44 | CC(C)NC(=S)N1CCN(S(C)(=O)=O)CC1 | -2.04 | –
45 | CC1CCN(C(=S)NC2CC3CCC2C3)CC1 (stereo unspecified) | 0.0397 | –
46 | COc1cccc2c1OCC1COc3c(c(=O)n(C)c(=O)n3C)C21 (stereo unspecified) | 8.66 | –
47 | COC(=O)C(C)N=Cc1ccccc1 (stereo unspecified) | 6.45 | –
48 | C#Cc1ccc([C@@H]2C=C(C(=O)O)O[C@H](OCCCCO)C2)cc1 | -7.97 | –

Row | SMILES | activity, negative = inhibition [%] | Potency
49 | O=C(CNCc1ccc(Cl)cc1)Nc1cccc(C(=O)O)c1 | -1.59 | –
50 | CSc1cccc(NC(=S)N(Cc2ccccc2)Cc2ccccn2)c1 | -2.76 | –
51 | CCOc1ccccc1C(=O)NCc1ccco1 | -3.27 | –
52 | COC(=O)c1sccc1NN1C(=O)c2ccccc2C1=O | 4.1 | –
53 | COc1ccccc1CNC(=O)CNC(=O)c1cn(-c2ccccc2OC)c(=O)c2ccccc12 | -5.29 | –
54 | CS(=O)(=O)N(CC(=O)N1CCCC1)Cc1ccccc1 | 5.09 | –
55 | COc1ccc(-c2c(C)cc3oc(=O)cc(-c4ccccc4)c3c2C)cc1F | 1.38 | –
56 | CCCSc1nsc(N)n1 | – | 20 µM (active)
57 | NNC(=O)COc1ccc(C2SCCS2)cc1 | – | 3.98 µM (active)
58 | COc1ccc(/C=C2\SC(=N)N(c3ccc(F)cc3)C2=O)cc1 | -5.39 | –
59 | CCC(=O)Nc1ccc2c(c1)nc(CCN1CCN(C)CC1)n2C | 10.7 | –
60 | CCOC(=O)c1sc(-c2cccc([N+](=O)[O-])c2)cc1N | 4.95 | –
61 | CC(C)NC(=O)NC(=O)CSc1nnc(-c2ccccc2F)n1N | 5.19 | –
62 | CN(C)c1ccc(/C=C/C(=O)c2ccc(O)cc2)cc1[N+](=O)[O-] | – | 17.8 µM (active)
63 | Cc1ccc(C(c2nnnn2C(C)(C)C)N2CCc3ccccc3C2)cc1 (stereo unspecified) | 5.23 | –
64 | Cc1ccc(SCC(=O)NC(=O)NCc2ccco2)c(C)c1 | – | 22.4 µM (active)
65 | CC1CCc2sc(C(=O)N/N=C/C3CCCCC3)cc2C1 (stereo unspecified) | – | 11.2 µM (active)
66 | COc1ccc(OCc2n[nH]c(=S)n2N)cc1 | – | 4.47 µM (active)
67 | O=C(COc1cccc(F)c1)Oc1ccc(C(=O)c2ccccc2)cc1 | – | 28.2 µM (active)
68 | Cc1ccccc1NC(=O)Cc1nnc(SCC(=O)N2CCN(c3ccccc3)CC2)n1C | 0.43 | –
69 | CCC(C)NC(=O)Cn1nc(C(F)(F)F)c2c1CCC2 (stereo unspecified) | 9.42 | –
70 | CCN(CC)CCNC(=O)c1ccc(NC(=O)c2c(F)cccc2Cl)cc1 | -2.52 | –
71 | O=C(/C=C/c1ccc(OCc2c(F)cccc2Cl)cc1)N1CCOCC1 | -4.08 | –
72 | Fc1ccc2nc(N3CCCCC3)sc2c1 | 19.6 | –

Row | SMILES | activity, negative = inhibition [%] | Potency
73 | C[C@@H](C(=O)N1CCNCC1)n1cc(CCC(=O)O)nn1 | 0.0753 | –
74 | Cc1cccc(N2C(=O)C3C(c4ccccc4)OC4(C(=O)c5ccccc5C4=O)C3C2=O)c1 (stereo unspecified) | -1.19 | –
75 | Cn1cc(CCC(=O)NCc2ccc3c(c2)OCO3)c2ccccc21 | -4.4 | –
76 | COc1ccc2c(CC(=O)OCC(=O)NC(N)=O)coc2c1 | -5.14 | –
77 | COC(=O)C1=C(C)NC(=O)CC1c1ccccc1OC (stereo unspecified) | -0.136 | –
78 | O=C(CSc1nc(-c2ccco2)cc(C(F)(F)F)n1)N1CCc2ccccc2C1 | – | 11.2 µM (active)
79 | C/C=C/C=C/C(=O)OCC(=O)Nc1ccc(Cl)cc1 | -2.76 | –
80 | COc1ccc(CS(=O)/C(Cl)=C(/Cl)C(=O)Nc2ccc(OC)nc2)cc1 (stereo unspecified) | – | 8.91 µM (active)
81 | CN(C)c1nccc(NCc2ccccc2)c1C#N | -5.36 | –
82 | O=C(/C=C/c1ccc(Cl)cc1)Nc1ccc(Br)cn1 | 7.71 | –
83 | COC(=O)c1ccc(COC(=O)c2cnccn2)cc1 | 11.2 | –
84 | Cc1cc(C(=O)NNS(=O)(=O)c2ccccc2C(F)(F)F)nn1C(C)(C)C | -6.99 | –
85 | COc1ccc(-n2c(SCC(=O)OC(C)C)nnc2-c2ccccn2)cc1 | 2.12 | –
86 | CN(C)CCCCCN(C)Cc1cc2ccccc2o1 | 1.86 | –
87 | CC(=O)Nc1ccn(Cc2c(F)cccc2Cl)n1 | 11.3 | –
88 | O=C(NCc1ccccc1)C1=C[C@@H](C2CCCCC2)C[C@@H](OCc2ccc(CO)cc2)O1 | – | 12.6 µM (active)
89 | CSCC(NS(=O)(=O)c1ccc(C)cc1)C(=O)O (stereo unspecified) | 0.012 | –
90 | O=C(CSc1nc(-c2ccco2)cc(C(F)(F)F)n1)NCc1cccs1 | -0.0855 | –
91 | O=C(COC(=O)CC1CC2CCC1C2)NC(=O)NC1CCCC1 (stereo unspecified) | -3.73 | –
92 | Cc1cc(C(=O)N/N=C/c2ccccc2[N+](=O)[O-])c(C)o1 | -5.15 | –
93 | C(=N/N1CCN(c2ccccc2)CC1)/c1cccs1 | 4.36 | –
94 | CN(C)c1ccc(/C=C2\NC(=S)N(Cc3ccccc3)C2=O)cc1 | – | 11.2 µM (active)
95 | O=C(CCNC(=O)c1ccc([N+](=O)[O-])cc1)Nc1ccccc1N1CCOCC1 | 0.402 | –
96 | COc1cc(OC)cc(-c2nnc(N(C)C(=O)c3ccncc3)s2)c1 | -14 | –

Row | SMILES | activity, negative = inhibition [%] | Potency
97 | CCOC(=O)C1=C(CC)Nc2ccccc2N=C1N | 10.9 | –
98 | COc1cc(NC(=O)COC(=O)c2cnc(C)cn2)c(C)cc1[N+](=O)[O-] | -4.73 | –
99 | CC1=C(C)CC2C(=O)N(c3cccc4ccccc34)C(=O)C2C1 (stereo unspecified) | – | 12.6 µM (active)
100 | O=C(N/N=C/c1ccc([N+](=O)[O-])cc1)C(=O)N1CCCC1 | -13.2 | –
101 | CC(CC(=O)O)CC(=O)NNC(=O)c1cccc(Br)c1 (stereo unspecified) | 14.8 | –
102 | CCN(CC)S(=O)(=O)c1ccc(N(C)CCc2ccc(OC)c(OC)c2)nc1 | 6.98 | –
103 | CC1CCC2(CC1)NC(=O)N(Cc1nnc(-c3cccs3)o1)C2=O (stereo unspecified) | -3.25 | –
104 | C=CCc1cccc2cc(C(=O)Nc3ccc(NC(C)=O)cc3)c(=O)oc12 | 1.3 | –
105 | O=C(/C=C/c1ccccc1)c1ccoc1 | 2.74 | –
106 | CCOC(=O)CNC(=O)c1nn(-c2cccc(OC)c2)c(=O)c2ccccc12 | -2.61 | –
107 | O=C(c1ccc(F)cc1)N1CCCC(c2nc(-c3cccs3)no2)C1 (stereo unspecified) | -8.32 | –
108 | O=C(O)c1ccc2c3c(cccc13)C(=O)N(OS(=O)(=O)c1ccccc1)C2=O | -18.5 | –
109 | O=C(CN1CCN(S(=O)(=O)/C=C/c2ccccc2)CC1)Nc1ccc(N2CCOCC2)cc1 | 7.06 | –
110 | CC(O)[C@@H](N)C(=O)O (stereo partly specified) | 16.9 | –
111 | c1ccc(COc2ccccc2CNCc2cccnc2)cc1 | – | 17.8 µM (active)
112 | S=C(NCCc1ccccc1)NCC1CCCO1 (stereo unspecified) | 4.66 | –
113 | COc1cccc(N2C(=O)C3CCCN3C2c2ccc(F)cc2)c1 (stereo unspecified) | -13 | –
114 | COc1cccc(NC(=O)CC2C(=O)NCCN2C(=S)Nc2ccc(F)cc2)c1 (stereo unspecified) | 4.8 | –
115 | N/C(=N\OC(=O)Cc1ccccc1[N+](=O)[O-])c1ccc(Br)cc1 | -19.8 | –
116 | CC(C)N1CCC(N2CCN(Cc3cccnc3)CC2CCO)CC1 (stereo unspecified) | 1.27 | –
